Experimental data: PubChem BioAssay
Activity calls are given as the source filed them.

Assays:
Albumin (Bos taurus) = Albumin (Bos taurus) (UniProt P02769); assay: compounds binding labelled BSA control protein – biochemical, small-molecule microarray, Alexa647 label, 635/667 nm fluorescence, artefact control for SMM control protein annotation, profiling panel (AID 1118); settings: BSA-A647 binding, fluorescence 635 nm, higher = more signal;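 note: score merges 667 nm emission intensity and signal-to-noise per printed compound spot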
Sequence of Albumin (Bos taurus) (P02769 whole entry, looked up): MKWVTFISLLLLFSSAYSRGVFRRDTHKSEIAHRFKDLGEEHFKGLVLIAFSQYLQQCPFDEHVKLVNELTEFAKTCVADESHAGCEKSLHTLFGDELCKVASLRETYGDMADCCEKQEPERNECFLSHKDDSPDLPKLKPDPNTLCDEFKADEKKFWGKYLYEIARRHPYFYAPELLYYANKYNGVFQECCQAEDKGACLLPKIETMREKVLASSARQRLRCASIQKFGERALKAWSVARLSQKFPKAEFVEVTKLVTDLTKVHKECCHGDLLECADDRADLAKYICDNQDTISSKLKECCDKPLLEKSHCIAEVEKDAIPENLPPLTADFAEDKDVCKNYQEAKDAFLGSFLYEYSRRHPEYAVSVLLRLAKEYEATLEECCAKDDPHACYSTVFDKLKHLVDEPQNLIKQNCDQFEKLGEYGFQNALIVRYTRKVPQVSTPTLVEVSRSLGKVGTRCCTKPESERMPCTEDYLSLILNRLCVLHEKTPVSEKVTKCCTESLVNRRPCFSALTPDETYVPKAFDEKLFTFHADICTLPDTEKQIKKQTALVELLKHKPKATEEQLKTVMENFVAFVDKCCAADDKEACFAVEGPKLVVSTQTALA

[1] = probe aXIP binding to arrayed compounds – biochemical, NeuroSMM set, 635/667 nm fluorescence, primary screen (AID 1119); settings: small-molecule microarray, higher = more signal, called active from +8 up or from −8 down;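 note: probe is the protein aXip251-270 applied at 1 µg/mL to compound-printed slides; binding of probe to printed compounds measured as 667 nm fluorescence plus signal to noise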
[2] = probe aNOTCH3 binding on compound microarray – biochemical, small-molecule microarray, 635/667 nm fluorescence, primary screen (AID 1120); settings: higher = more signal;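 note: probe is a biotin-tagged antibody raised against NOTCH3 rather than NOTCH3 protein; score merges spot fluorescence near 667 nm with spot signal to noise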
[3] = probe aNOTCH2 binding on compound microarray – biochemical, small-molecule microarray, 635/667 nm fluorescence, primary screen (AID 1121); settings: higher = more signal;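 note: score merges feature fluorescence read at 667 nm with its signal to noise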
[4] = biological target: Carbonic anhydrase 2 (Homo sapiens) (UniProt P00918); assay: compounds binding carbonic anhydrase 2 – biochemical, small-molecule microarray, Alexa647-labelled CAII, profiling panel (AID 1122); settings: CAII-A647 binding fluorescence, higher = more signal
[5] = COS7 lysate on small-molecule microarray, probe aHis, 635 nm (AID 1123); settings: COS7 cell lysate, fluorescence, higher = more signal;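 note: z-score combines 667nm fluorescence intensity with signal-to-noise per printed compound spot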
[6] = probe aLAP1 signal on lysate-treated microarray – cell lysate, small-molecule microarray, COS7 lysate, primary screen (AID 1124); settings: probe aLAP1, fluorescence, higher = more signal;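 note: lysate comes from COS7 cells expressing LAP1 and is applied at 0.3 µg/mL; score merges spot fluorescence near 667 nm with signal-to-noise over triplicate slides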
Sam68 (KHDRBS1) = assay: compounds binding KHDRBS1 protein – biochemical, small-molecule microarray, 635 nm fluorescence, primary screen (AID 1125); settings: higher = more signal;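 note: score merges 667 nm channel intensity with signal to noise over triplicate slides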
[7] = test system: Chordin-like protein 2 (CHRDL2); assay: compounds binding chordin-like 2 – biochemical, small-molecule microarray, 635 nm fluorescence, primary screen (AID 1126); settings: fluorescence 635 nm, higher = more signal;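 note: printed compound slides probed with Chrdl2 protein at 4 µg/mL for 1 h at 4 C; score merges 667 nm emission intensity with signal to noise over three replicate slides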
[8] = biological target: Concanavalin-A (Canavalia ensiformis) (UniProt P02866); assay: compounds binding concanavalin A lectin – biochemical, small-molecule microarray, Alexa647 label, 635 nm, artefact control for SMM control protein annotation, primary screen (AID 1127); settings: ConA-A647 binding fluorescence, higher = more signal;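 note: z combines 667 nm emission intensity with signal-to-noise across three replicate slides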
Sequence of Concanavalin-A (Canavalia ensiformis) (P02866 whole entry, looked up): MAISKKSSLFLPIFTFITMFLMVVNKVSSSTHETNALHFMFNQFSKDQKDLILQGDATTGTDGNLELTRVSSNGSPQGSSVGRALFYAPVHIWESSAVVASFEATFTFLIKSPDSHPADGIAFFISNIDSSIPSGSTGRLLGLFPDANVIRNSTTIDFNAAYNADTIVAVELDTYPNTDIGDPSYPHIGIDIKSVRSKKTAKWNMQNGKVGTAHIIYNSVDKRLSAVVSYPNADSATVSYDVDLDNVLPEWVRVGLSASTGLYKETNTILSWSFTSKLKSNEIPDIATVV

[9] = compounds binding Alexa647 anti-His antibody – biochemical, small-molecule microarray, 635 nm fluorescence, artefact control for SMM control protein annotation, primary screen (AID 1128); settings: higher = more signal;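 note: score merges feature fluorescence with signal-to-noise for each printed compound spot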
[10] = test system: Human papillomavirus type 1a E7 protein (residues 1-88); assay: HPV1a E7 small-molecule binders, primary screen, biochemical, small-molecule microarray, residues 1-88, 635 nm (AID 1129); settings: small-molecule microarray binding, fluorescence 635 nm; higher = more signal
[11] = biological target: Focal adhesion kinase 1 (Homo sapiens) (UniProt Q05397); assay: PTK2 protein binding on printed compound slides – biochemical, small-molecule microarray, 635/667 nm fluorescence, BSA, DTT, primary screen (AID 1130); settings: 635 nm fluorescence, higher = more signal;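 note: composite of spot emission at 667 nm and signal to noise over triplicate slides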
Sequence of Focal adhesion kinase 1 (Homo sapiens) (Q05397 whole entry, looked up): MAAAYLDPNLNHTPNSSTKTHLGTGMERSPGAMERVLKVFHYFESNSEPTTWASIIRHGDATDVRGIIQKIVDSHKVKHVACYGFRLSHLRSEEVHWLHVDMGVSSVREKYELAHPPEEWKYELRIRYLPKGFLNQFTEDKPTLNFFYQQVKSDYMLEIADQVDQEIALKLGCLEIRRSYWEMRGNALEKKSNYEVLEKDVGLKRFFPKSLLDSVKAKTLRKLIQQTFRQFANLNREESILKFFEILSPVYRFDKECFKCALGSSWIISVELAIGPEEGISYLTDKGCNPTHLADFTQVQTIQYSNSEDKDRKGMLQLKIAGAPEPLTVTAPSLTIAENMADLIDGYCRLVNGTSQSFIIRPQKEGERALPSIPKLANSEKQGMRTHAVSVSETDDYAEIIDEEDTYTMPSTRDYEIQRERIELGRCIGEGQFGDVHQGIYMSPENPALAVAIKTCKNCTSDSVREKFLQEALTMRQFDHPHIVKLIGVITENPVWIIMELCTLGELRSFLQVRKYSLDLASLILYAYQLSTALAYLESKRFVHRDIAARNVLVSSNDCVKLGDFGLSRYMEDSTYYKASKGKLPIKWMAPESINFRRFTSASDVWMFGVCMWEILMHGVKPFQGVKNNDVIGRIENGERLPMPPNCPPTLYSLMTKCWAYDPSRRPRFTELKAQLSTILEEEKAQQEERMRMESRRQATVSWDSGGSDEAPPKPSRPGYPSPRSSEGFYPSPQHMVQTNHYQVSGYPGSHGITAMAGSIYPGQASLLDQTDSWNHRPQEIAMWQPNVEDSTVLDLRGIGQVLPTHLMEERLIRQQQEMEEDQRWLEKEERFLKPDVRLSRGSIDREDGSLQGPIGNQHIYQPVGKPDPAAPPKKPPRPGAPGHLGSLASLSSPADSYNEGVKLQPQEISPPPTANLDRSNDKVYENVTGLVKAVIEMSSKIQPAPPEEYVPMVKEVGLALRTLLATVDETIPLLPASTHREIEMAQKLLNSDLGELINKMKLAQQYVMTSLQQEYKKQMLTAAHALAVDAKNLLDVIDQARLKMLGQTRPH

[12] = test system: Fibrinogen (Alexa647-labelled); assay: Alexa647-fibrinogen binding to printed small molecules – biochemical, small-molecule microarray, 635/667 nm fluorescence, artefact control for SMM control-protein annotation, profiling panel (AID 1131); settings: fibrinogen-A647 binding fluorescence, higher = more signal;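 note: z-score merges 667 nm fluorescence with per-spot signal-to-noise over triplicate slides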
[13] = biological target: Follistatin (Homo sapiens) (UniProt P19883); assay: FST protein binding to printed compounds – biochemical, small-molecule microarray, 635/667 nm fluorescence, primary screen (AID 1132); settings: 635 nm fluorescence, higher = more signal
Sequence of Follistatin (Homo sapiens) (P19883 whole entry, looked up): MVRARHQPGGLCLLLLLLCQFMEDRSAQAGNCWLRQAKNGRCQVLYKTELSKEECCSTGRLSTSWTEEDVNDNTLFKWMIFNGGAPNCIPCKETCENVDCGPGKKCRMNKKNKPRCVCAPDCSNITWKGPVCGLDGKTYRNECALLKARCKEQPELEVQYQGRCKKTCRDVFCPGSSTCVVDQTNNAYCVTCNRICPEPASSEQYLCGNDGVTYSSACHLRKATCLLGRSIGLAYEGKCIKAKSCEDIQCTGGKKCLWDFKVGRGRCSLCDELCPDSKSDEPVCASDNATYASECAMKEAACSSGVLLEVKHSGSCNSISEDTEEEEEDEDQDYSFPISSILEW

[14] = biological target: Fibroblast growth factor 2 (Homo sapiens) (UniProt P09038); assay: basic fibroblast growth factor binding to printed compounds – biochemical, small-molecule microarray, 635/667 nm fluorescence, primary screen (AID 1133); settings: FGF2, fluorescence 635/667, higher = more signal
Sequence of Fibroblast growth factor 2 (Homo sapiens) (P09038 whole entry, looked up): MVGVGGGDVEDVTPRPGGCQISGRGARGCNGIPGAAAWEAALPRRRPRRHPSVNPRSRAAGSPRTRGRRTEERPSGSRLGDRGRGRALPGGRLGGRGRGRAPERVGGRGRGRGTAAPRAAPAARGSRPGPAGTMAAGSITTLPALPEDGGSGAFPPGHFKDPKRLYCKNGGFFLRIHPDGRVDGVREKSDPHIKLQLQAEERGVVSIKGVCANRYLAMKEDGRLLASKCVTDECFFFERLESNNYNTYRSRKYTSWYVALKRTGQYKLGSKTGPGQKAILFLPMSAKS

[15] = JC-1 mitochondrial potential readout, lung cancer cells – cell-based, A549, JC-1 fluorescence, basal, 24 h, 100 nL, profiling panel (AID 1138); settings: higher = more signal;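 note: A549 lung adenocarcinoma cells under basal conditions with no added stimulus; test concentration not given here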
Lefty1 = Lefty1 protein binding to printed compounds – biochemical, small-molecule microarray, 635/667 nm fluorescence, primary screen (AID 1139); settings: fluorescence 635/667, higher = more signal
[16] = test system: wheat germ agglutinin (Triticum aestivum), Alexa647-labelled; assay: Alexa647-WGA lectin binding to printed small molecules – biochemical, small-molecule microarray, 635/667 nm fluorescence, artefact control for SMM control-protein annotation, profiling panel (AID 1140); settings: WGA-A647 binding, 635 nm fluorescence, higher = more signal;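 note: score merges 667 nm feature emission with signal to noise over triplicate slides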
[17] = biological target: Luciferin 4-monooxygenase (Photinus pyralis) (UniProt P08659); assay: inhibition of purified Photinus pyralis luciferase – biochemical, luminescence, purified enzyme, 2006 set, primary screen (AID 1141); settings: purified firefly luciferase, SteadyGlo luminescence, 30 min; higher = more signal, called active from +8 up or from −8 down;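 note: cell-free assay with purified firefly luciferase at 100 ng per well in PBS; test concentration not given here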
Sequence of Luciferin 4-monooxygenase (Photinus pyralis) (P08659 whole entry, looked up): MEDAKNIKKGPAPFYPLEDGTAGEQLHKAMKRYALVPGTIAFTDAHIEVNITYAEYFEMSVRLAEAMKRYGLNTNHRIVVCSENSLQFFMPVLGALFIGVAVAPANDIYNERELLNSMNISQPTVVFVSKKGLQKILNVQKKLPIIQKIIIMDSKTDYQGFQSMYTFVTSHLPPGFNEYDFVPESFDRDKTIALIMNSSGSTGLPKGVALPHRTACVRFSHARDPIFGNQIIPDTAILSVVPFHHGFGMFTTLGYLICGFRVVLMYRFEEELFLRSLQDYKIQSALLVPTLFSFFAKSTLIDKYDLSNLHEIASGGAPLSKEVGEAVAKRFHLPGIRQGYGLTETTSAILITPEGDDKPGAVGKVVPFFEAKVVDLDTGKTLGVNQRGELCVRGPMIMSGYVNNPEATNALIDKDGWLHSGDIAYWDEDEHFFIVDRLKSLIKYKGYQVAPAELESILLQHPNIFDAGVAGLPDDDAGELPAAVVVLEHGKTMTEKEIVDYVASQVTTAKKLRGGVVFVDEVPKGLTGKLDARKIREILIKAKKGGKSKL

Row | SMILES | composite z-score (Albumin (Bos taurus)) | composite Z-score [1] | composite z-score [2] | composite z-score [3] | composite z-score [4] | composite z-score [5] | composite z-score [6] | composite z-score (Sam68 (KHDRBS1)) | composite z-score [7] | composite z-score [8] | composite z-score [9] | composite z-score [10] | composite z-score [11] | composite z-score [12] | composite z-score [13] | composite z-score [14] | z-score [15] | composite z-score (Lefty1) | composite z-score [16] | z-score [17]
1 | C[N+](C)(C)CCCC[C@@H]1NC(=O)[C@@H]2C[C@H](C(=O)NCCCCCN)[C@H](c3ccc(O)cc3)N2C1=O | 0.877 | 1.01 (inactive) | 0.363 | 0.154 | 0.72 | 1.53 | 1.02 | 1.19 | 0.248 | 1.15 | 2.08 | 1.05 | 0.0992 | 0.927 | 1.4 | 1.8 | 0.962 | 1.64 | 0.87 | -1.26 (inactive)
2 | O=C(NCc1ccccc1)[C@@H]1c2ccccc2C(=O)N(C2Cc3ccccc3C2)[C@H]1c1ccc(CO)cc1 | 0.0732 | 0.0702 (inactive) | 0.0711 | -0.0249 | 0.767 | 1.35 | 0.0541 | 0.958 | -0.357 | 0.899 | 0.526 | 1.17 | 0.166 | 0.299 | 0.957 | 0.892 | 0.353 | 0.459 | 1.1 | 0.111 (inactive)
3 | COC(=O)C(CC#Cc1ccc2c(c1)[C@]1(C(=O)N2)[C@H](c2ccccc2OCCO)N2[C@H](c3ccccc3)[C@H](c3ccccc3)OC(=O)[C@H]2[C@@H]1C(N)=O)C(=O)OC | 0.468 | 0.389 (inactive) | 0.631 | 0.25 | 0.672 | 2.09 | 0.493 | 0.519 | 0.0031 | 0.736 | 1.6 | 1.22 | 0.473 | 0.711 | 0.619 | 0.168 | -0.153 | -0.0878 | 1.15 | -0.821 (inactive)
4 | O=C(NCCN1CCOCC1)[C@@H]1c2ccccc2C(=O)N(Cc2cc(C(F)(F)F)cc(C(F)(F)F)c2)[C@H]1c1ccc(CO)cc1 | -0.32 | -0.253 (inactive) | -0.292 | -0.101 | 0.699 | 1.61 | 0.501 | 0.687 | -1.67 | 0.412 | 0.537 | -0.137 | 0.31 | -0.487 | -0.48 | -0.879 | 2.57 | -0.75 | 0.4 | -0.372 (inactive)
5 | OCCCC1=CC(C2CC2)N(Cc2cccc(OC(F)(F)F)c2)CC1 (stereo not given) | 0.485 | 0.438 (inactive) | -0.284 | -0.177 | 0.783 | 0.421 | 0.833 | -0.441 | -0.106 | -0.807 | -0.103 | -0.208 | 0.227 | -2.53 | -0.306 | -0.338 | 0.00271 | 0.32 | -0.0444 | 0.382 (inactive)
6 | Cc1ccc(S(=O)(=O)N2C[C@@H](C(=O)O)[C@H](Sc3ccccc3)C[C@H]2c2ccccc2)cc1 | 0.855 | -0.202 (inactive) | 0.418 | 0.0456 | 0.732 | 1.99 | 0.89 | 1.29 | -0.75 | 1.13 | 0.617 | 1.23 | 1.07 | 1.06 | 0.999 | -0.194 | -0.0335 | 0.697 | 1.03 | 1.88 (inactive)
7 | COCCCNC(=O)[C@@]1(Sc2ccc(C)cc2)CC(=O)N(Cc2ccccc2Cl)[C@@H]1c1ccc(CO)cc1 | 0.71 | -0.301 (inactive) | 0.132 | -0.14 | 0.718 | 1.35 | 0.203 | 1.1 | 0.649 | 0.629 | 0.225 | 1.12 | 0.215 | 0.833 | 1.35 | 1.24 | -0.689 | 1.13 | 0.966 | 1.14 (inactive)
8 | CO[C@H]1O[C@H](CO)[C@@H](OC(=O)Nc2ccc(Br)cc2)[C@@H]2OC(=O)[C@H](Cc3cccc(Br)c3)C/C=C/C[C@@H](Cc3cccc(Br)c3)C(=O)O[C@@H]12 | 0.0911 | 0.106 (inactive) | -0.0622 | -0.129 | 0.275 | 0.112 | -0.0838 | -0.975 | 0.0113 | 0.365 | 0.144 | -0.122 | 0.2 | -0.538 | 0.585 | 0.268 | 1.37 | 0.647 | 0.616 | 0.671 (inactive)
9 | COC(=O)c1c(CC[C@@H](CO)NC(=O)N[C@H](Cc2ccccc2)Cn2cc(-c3ccccn3)nn2)oc(C(C)=O)c1C(=O)OC | 0.687 | 0.794 (inactive) | -0.154 | -0.118 | 0.71 | 0.798 | 1.26 | 0.954 | -0.418 | 1.09 | 1.52 | -0.178 | 0.0026 | 0.801 | 0.0798 | 0.451 | -0.117 | 0.004 | 0.205 | 0.67 (inactive)
10 | [N-]=[N+]=Nc1ccccc1[C@H]1OC(c2ccc(OCCCO)cc2)=N[C@@]1(CCS(=O)(=O)c1ccccc1)C(=O)NCc1ccccc1 | 0.307 | -0.0549 (inactive) | 0.318 | -0.037 | 0.684 | 2.3 | 0.403 | 1.32 | -0.164 | 0.94 | 1.18 | 1.24 | 0.341 | 1.04 | 1.34 | 0.694 | 0.727 | 0.152 | 0.697 | -7.61 (inactive)
11 | CC(C)Cc1ccc(CN2CC[C@@H](N)C2)cc1 | -0.275 | -0.536 (inactive) | -0.152 | -0.205 | -0.501 | -0.304 | -0.485 | -1.62 | -0.629 | -0.732 | -0.273 | -1.63 | -0.0574 | -0.0978 | -0.304 | -0.847 | 1.85 | 0.0735 | -0.314 | 0.824 (inactive)
